Bioassay records deposited in PubChem BioAssay by National Center for Advancing Translational Sciences (NCATS).
Giardia killer – Small Molecules that selectively kill Giardia lamblia: qHTS. Giardia lamblia trophozoite viability. activity change, % at 7.66 µM, hits read low. 340,000 compounds, 0.15% hits. AID 540267, 2011; in the data active = activity change below about -80%; inconclusive = between about -30% and that limit;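 also: parasites exposed to compound for two days anaerobically before the ATP read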
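Giardia lamblia trophozoites (100 cells/well) were incubated with compounds for 48 h at 37 deg C under anaerobic conditions. Viability was read as ATP content by one-step luminescence after 15-30 min at room temperature.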
ATXN viability – Viability Counterscreen for Primary qHTS for Inhibitors of ATXN expression; 400,000 compounds, 0.49% hits; Potency, µM (titrated, usually from 56.7 µM), most hits filed as cytotoxic; S2 cells (HEK-293 line with an ATXN2-luciferase reporter) viability, CellTiter-Fluor protease fluorescence, 24 h; also: nearly all actives have a fitted effect of over 40% in size
ATXN2 expr inh – Primary qHTS for Inhibitors of ATXN expression. HEK-293 ATXN2-luciferase reporter, luminescence, 24 h. Potency, µM (series often up to 57 µM), usual class: inhibitors. 360,000 compounds, 0.72% hits. AID 1745845, 2022; also: nearly all actives have a fitted effect of over 55% in size
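ATXN2-luciferase reporter cells (luciferase flanked by upstream and downstream ATXN2 gene portions) were treated 24 h at 37 °C with compounds at up to 57 uM. SteadyGlo luminescence gave expression; GF-AFC fluorescence gave viability.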
HepG2 viability – qHTS for Inhibitors of TGF-b: Cytotox Counterscreen | HepG2 CAGA-GFP viability, ATP luminescence, 18 h | Potency, µM (top dose mostly 46.1 µM), hits mostly cytotoxic | 410,000 compounds, 0.76% hits | AID 588856, 2011
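HepG2 CAGA-GFP cells (1000/well, DMEM with 1% FBS) received compound, then TGF-beta at 500 pg/mL final, and were incubated 18 hours at 37 degrees C. Viability was read by CellTiter-Glo luminescence. Media-only wells were set as complete cell-killing and DMSO as no toxicity.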
uPA surface inh – qHTS for Inhibitors of Cell Surface uPA Generation; cell surface uPA generation assay, qHTS; Potency, µM (series often up to 38.3 µM), most hits filed as inhibitors; 330,000 compounds, 0.31% hits; AID 540303, 2011; active = well fitted inhibition curve with a large enough effect; inconclusive = small, poorly fitted or top-dose-only effect; inactive = no such curve, though single readings can be large or run the other way; tested in mouse RAW 264.7 cells; also: nearly all actives have a fitted effect of over 55% in size
TGFb SMAD3 inh – qHTS for Inhibitors of TGF-b; HepG2 CAGA-GFP TGF-b/SMAD3 reporter, GFP fluorescence, 18 h; TGF-beta stimulated, 500 pg/mL final; Potency, µM (top dose mostly 46.1 µM), usual class: inhibitors; 410,000 compounds, 1.2% hits; also: nearly all actives have a fitted effect of over 65% in size
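Using HEPG2 CAGA-GFP reporter cells at 1000 cells/well, we pinned test compounds, stimulated with recombinant TGF-beta (500 pg/mL final) and measured total well GFP after 18 h.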
SKNSH spheroid – qHTS of pediatric cancer cell lines to identify multiple opportunities for drug repurposing: Orthogonal 3D viability screen for SK-N-SH cells; shares compounds with ATXN2 expr inh; SK-N-SH 3D spheroid viability, PI/Hoechst imaging, 72 h; Potency, µM (series often up to 30.7 µM), hits mostly inhibitors; 65 compounds, 70% hits; AID 1347135, 2019
SJ-GBM2 3D tox – qHTS of pediatric cancer cell lines to identify multiple opportunities for drug repurposing: Orthogonal 3D viability screen for SJ-GBM2 cells; shares compounds with ATXN2 expr inh; SJ-GBM2 3D spheroid viability, PI/Hoechst imaging, 72 h; Potency, µM (doses to about 30.7 µM), most hits filed as inhibitors; 65 compounds, 80% hits
Daoy spheroid – qHTS of pediatric cancer cell lines to identify multiple opportunities for drug repurposing: Orthogonal 3D viability screen for Daoy cells. AID 1347137, 2019. Daoy 3D spheroid viability, PI/Hoechst imaging, 72 h. 65 compounds, 50% hits. shares compounds with ATXN2 expr inh. Potency, µM (highest dose often 30.7 µM), actives largely listed as inhibitors
TC32 3D caspase – qHTS of pediatric cancer cell lines to identify multiple opportunities for drug repurposing: Orthogonal 3D caspase screen for TC32 cells; TC32 3D spheroids, caspase-3/7 fluorescence imaging, 24 h; 65 compounds, 30% hits; shares compounds with ATXN2 expr inh; AID 1347138, 2019; Potency, µM (top dose mostly 30.7 µM), actives largely listed as inhibitors
TC32 spheroid – qHTS of pediatric cancer cell lines to identify multiple opportunities for drug repurposing: Orthogonal 3D viability screen for TC32 cells | 65 compounds, 60% hits | Potency, µM (top dose mostly 30.7 µM), hits mostly inhibitors | shares compounds with ATXN2 expr inh | TC32 3D spheroid viability, PI/Hoechst imaging, 72 h
MG63 spheroid – qHTS of pediatric cancer cell lines to identify multiple opportunities for drug repurposing: Orthogonal 3D viability screen for MG 63 (6-TG R) cells. MG-63 (6-TG R) 3D spheroid viability, PI/Hoechst imaging, 72 h. Potency, µM (doses to about 30.7 µM), hits mostly inhibitors. AID 1347140, 2019. 65 compounds, 50% hits. shares compounds with ATXN2 expr inh
RD 3D tox – qHTS of pediatric cancer cell lines to identify multiple opportunities for drug repurposing: Orthogonal 3D viability screen for RD cells; shares compounds with ATXN2 expr inh; RD rhabdomyosarcoma 3D spheroid viability, PI/Hoechst imaging, 72 h; Potency, µM (titrated, usually from 30.7 µM), usual class: inhibitors; 65 compounds, 50% hits; AID 1347141, 2019
Of the large screens only hits and unclear results are named; the others gave an inactive call (follow-up assays come after a bar, where shown). The list is not random: actives were taken first. Their share in the collection is about 2.6%. Unless noted, calls follow the shape of the dose curve; as a rule, active = well fitted curve in the direction sought with a large enough effect; inconclusive = small, poorly fitted or top-dose-only effect, or another doubt; inactive = no such curve, though single readings can be large; an effect the other way counts as inactive or inconclusive.

COC1=C2C[C@@H](C)C[C@H](OC)[C@@H](O)[C@@H](C)C=C(C)[C@H](OC(N)=O)[C@@H](OC)C=CC=C(C)C(=O)NC(=CC1=O)C2=O	ATXN2 expr inh 0.77µM (no result: Giardia killer, ATXN viability, HepG2 viability, uPA surface inh, TGFb SMAD3 inh) | SKNSH spheroid 1.6µM | SJ-GBM2 3D tox 1.6µM | Daoy spheroid 6.4µM | TC32 3D caspase inconclusive | TC32 spheroid 1.1µM | MG63 spheroid inactive | RD 3D tox 0.72µM
COC(=O)c1ccc(CSc2nnc(CS(=O)Cc3ccc(Br)cc3)n2-c2ccccc2)cc1 (stereo not drawn)	TGFb SMAD3 inh inconclusive
CC(C)(O)Cn1c(NC(=O)c2ccc(-c3cn[nH]c3)s2)nc2cc(CN3CCOCC3)ccc21	ATXN2 expr inh 6.1µM (no result: Giardia killer, ATXN viability, HepG2 viability, uPA surface inh, TGFb SMAD3 inh) | SKNSH spheroid 0.23µM | SJ-GBM2 3D tox 0.23µM | Daoy spheroid 0.64µM | TC32 3D caspase 1.3µM | TC32 spheroid 1µM | MG63 spheroid 1.4µM | RD 3D tox 0.32µM
Nc1ccn([C@@H]2O[C@H](CO)[C@H](O)C2(F)F)c(=O)n1	ATXN2 expr inh 0.22µM (no result: Giardia killer, ATXN viability, HepG2 viability, uPA surface inh, TGFb SMAD3 inh) | SKNSH spheroid inconclusive | SJ-GBM2 3D tox 0.14µM | Daoy spheroid inconclusive | TC32 3D caspase inactive | TC32 spheroid 0.32µM | MG63 spheroid 0.57µM | RD 3D tox inconclusive
CCC1=Nc2cc(C(=O)NCc3ccc(C)cc3)ccc2Sc2ccc(C)cc21	none (no result: Giardia killer, ATXN viability, ATXN2 expr inh, uPA surface inh)
COC(=O)Nc1nc2ccc(S(=O)c3ccccc3)cc2[nH]1 (stereo not drawn)	ATXN viability inconclusive (no result: Giardia killer, HepG2 viability, uPA surface inh, TGFb SMAD3 inh) | SKNSH spheroid inconclusive | SJ-GBM2 3D tox 0.57µM | Daoy spheroid inconclusive | TC32 3D caspase inconclusive | TC32 spheroid 0.64µM | MG63 spheroid inconclusive | RD 3D tox inconclusive
C[C@@]12O[C@@H](C[C@]1(O)CO)n1c3ccccc3c3c4c(c5c6ccccc6n2c5c31)CNC4=O	ATXN2 expr inh 3.1µM (no result: Giardia killer, ATXN viability, HepG2 viability, uPA surface inh, TGFb SMAD3 inh) | SKNSH spheroid 1.4µM | SJ-GBM2 3D tox 0.14µM | Daoy spheroid 1.1µM | TC32 3D caspase 2.6µM | TC32 spheroid 5.1µM | MG63 spheroid 13µM | RD 3D tox 8.1µM
CN(C)/N=N/c1nc[nH]c1C(N)=O	none (no result: Giardia killer, HepG2 viability, uPA surface inh, TGFb SMAD3 inh) | SKNSH spheroid inactive | SJ-GBM2 3D tox inconclusive | Daoy spheroid inactive | TC32 3D caspase inactive | TC32 spheroid inactive | MG63 spheroid inactive | RD 3D tox inactive
Cc1ccccc1C1(CC(=O)N2CCOCC2)CC(=O)N(Cc2cccnc2)C1=O (stereo not drawn)	none (no result: Giardia killer, ATXN2 expr inh, HepG2 viability, uPA surface inh, TGFb SMAD3 inh)
CCOc1ccc2[nH]c3c(NCCO)ncnc3c2c1	none
Cc1c2oc3c(C)ccc(C(=O)N[C@@H]4C(=O)N[C@H](C(C)C)C(=O)N5CCC[C@H]5C(=O)N(C)CC(=O)N(C)[C@@H](C(C)C)C(=O)O[C@@H]4C)c3nc-2c(C(=O)N[C@@H]2C(=O)N[C@H](C(C)C)C(=O)N3CCC[C@H]3C(=O)N(C)CC(=O)N(C)[C@@H](C(C)C)C(=O)O[C@@H]2C)c(N)c1=O	ATXN viability inconclusive, ATXN2 expr inh 1µM (no result: Giardia killer, HepG2 viability, uPA surface inh, TGFb SMAD3 inh) | SKNSH spheroid 0.0029µM | SJ-GBM2 3D tox 0.018µM | Daoy spheroid 0.026µM | TC32 3D caspase inconclusive | TC32 spheroid 0.032µM | MG63 spheroid 0.029µM | RD 3D tox 0.02µM
CC(=O)c1c(C)[nH]c(C(=O)Nc2ccc(Cl)c(S(=O)(=O)N(C)C)c2)c1C	none (no result: ATXN2 expr inh)
CCCCc1nc2cc(C=CC(=O)NO)ccc2n1CCN(CC)CC	none (no result: Giardia killer, ATXN viability, HepG2 viability, uPA surface inh, TGFb SMAD3 inh) | SKNSH spheroid 0.51µM | SJ-GBM2 3D tox 0.91µM | Daoy spheroid 1.6µM | TC32 3D caspase inconclusive | TC32 spheroid 1.4µM | MG63 spheroid 6.4µM | RD 3D tox 1.6µM
CC[C@@H]1C(c2ccc(F)cc2)=NN(c2ccccc2)[C@H]1C(=O)N1CCOC1=O	ATXN viability inconclusive, TGFb SMAD3 inh inconclusive
CCOc1ccc(C(C#N)N2CCOCC2)cc1OC (stereo not drawn)	none
